FLuc modulator: counter-screen for miR-21 project: firefly luciferase inhibitors or activators; AID 588342; purified FLuc, Km substrates, luminescence inhibition; P08659; 360,000 compounds, 6.9% hits; Potency, µM (series often up to 57.5 µM), without a hit: at the top dose activity change, negative = inhibition, hits mostly inhibitors;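 also: plate controls were vehicle for no effect and reference inhibitor for full effect; nearly all actives have a fitted effect of over 55% in size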
Target sequence (P08659 whole entry, looked up): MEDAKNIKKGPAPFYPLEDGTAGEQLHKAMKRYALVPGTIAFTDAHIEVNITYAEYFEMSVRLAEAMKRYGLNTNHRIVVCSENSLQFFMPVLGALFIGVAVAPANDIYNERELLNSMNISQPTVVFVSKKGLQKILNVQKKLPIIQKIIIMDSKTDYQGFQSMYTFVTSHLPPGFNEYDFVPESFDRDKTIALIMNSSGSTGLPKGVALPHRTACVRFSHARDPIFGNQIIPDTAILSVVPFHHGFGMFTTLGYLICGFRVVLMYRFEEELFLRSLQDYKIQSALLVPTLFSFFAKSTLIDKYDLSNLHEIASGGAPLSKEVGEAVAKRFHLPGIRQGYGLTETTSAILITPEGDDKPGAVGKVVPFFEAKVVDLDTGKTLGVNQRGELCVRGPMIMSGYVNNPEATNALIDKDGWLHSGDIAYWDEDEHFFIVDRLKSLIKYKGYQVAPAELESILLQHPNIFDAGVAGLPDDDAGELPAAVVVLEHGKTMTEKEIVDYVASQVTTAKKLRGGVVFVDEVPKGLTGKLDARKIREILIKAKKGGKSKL
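Purified P. pyralis luciferase, 10 nM final, with Km-level 10 uM D-luciferin and 10 uM ATP in 50 mM Tris acetate pH 7.5, 10 mM Mg acetate, 0.01% Tween-20, 0.05% BSA; 6-point qHTS titration about 60 µM downward; luminescence read.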
ELG1 repair inh: ELG1-dependent DNA repair inhibition | 330,000 compounds, 2.3% hits | Potency, µM (titrated, usually from 46.1 µM), without a hit: top-dose activity change, negative = inhibition, usual class: inhibitors | HEK293T ELG1-luciferase reporter, luminescence, 16 h; DNA damage induced by 5-fluorouridine; also: % is scaled to controls: 0 for no effect and ±100 for the full control effect; nearly all actives have a fitted effect of over 55% in size
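Cells (2,000 per well) received 5-fluorouridine plus test compound or DMSO and were incubated 16 hr at 37 °C, 5% CO2. Luciferase activity was read by luminescence 30 min after ONE-Glo addition; signal suppression marked inhibition of damage-induced ELG1 function.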
NPC1 prom act: NPC1 promoter activation; Potency, µM (highest dose often 9.22 µM), for inactives: at the top dose activation, most hits filed as activators; AID 485313; Huh7 NPC1 promoter luciferase reporter, 24 h; 320,000 compounds, 2.4% hits; also: % of control where 0% means no effect; nearly all actives have a fitted effect of over 60% in size
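Stable NPC1-promoter luciferase Huh7 line; cpd (DMSO) 24 h, 37 °C, 5% CO2; Amplite luciferase reagent 10 min RT; luminescence readout. qHTS format.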
ELG1 genotoxic: induces genotoxicity in HEK293T cells with luciferase-tagged ELG1; HEK293T ELG1-luciferase reporter, luminescence, 16 h; Potency, µM (doses to about 46 µM), inactives show at the top dose activity change, positive = activation, hits mostly activators; AID 504466; 330,000 compounds, 1.3% hits; also: % of control where 0% means no effect; nearly all actives have a fitted effect of over 60% in size
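Reporter readout depends on ELG1 protein level, which increases with genetic stress. After 16 hr compound exposure at 37 °C, luciferase activity was quantified using ONE-Glo.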
Rab9 promoter act: activators of Rab9 promoter | Huh7 Rab9 promoter-luciferase reporter, luminescence, 24 h | Potency, µM (top dose mostly 9.22 µM), for the others: top-dose activation, negative = inhibition, usual class: activators | 320,000 compounds, 2.8% hits | AID 485297; also: % of control where 0% means no effect; nearly all actives have a fitted effect of over 60% in size
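Huh7 cells stably carrying Rab9 promoter–luciferase reporter, plated 1500 cells/well, compound added after 2 h and incubated 24 h at 37 °C; luciferase luminescence then read after 10 min with detection reagent.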
SMN2 splice up: SMN2 splice variant enhancement; AID 1458; 210,000 compounds, 2.8% hits; HEK293 SMN2-luciferase splicing reporter, luminescence, 30-36 h; Potency, µM (top dose mostly 46.1 µM), without a hit: at the top dose activity change, positive = activation, actives largely listed as activators; also: % of control where 0% means no effect; nearly all actives have a fitted effect of over 55% in size
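HEK293 cells carry an SMN2 […]–luciferase reporter in which exon 7 inclusion puts luciferase in frame. Cells were plated 10-12 h before compound addition, then incubated 30-36 h at 37C. ONE-Glo luminescence was read; sodium butyrate at 4.5 mM final served as control.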
* hit, by the source's call; ? = inconclusive; . = no result shown. Hits are enriched below; roughly 9.3% of the tested compounds scored in any of these assays. Calls follow the shape of the dose curve; as a rule, active = well fitted curve in the direction sought with a large enough effect; inconclusive = small, poorly fitted or top-dose-only effect, or another doubt; inactive = no such curve, though single readings can be large; an effect the other way counts as inactive or inconclusive. Potency is read from the fitted curve at half-maximal effect.

SMILES	FLuc modulator	ELG1 repair inh	NPC1 prom act	ELG1 genotoxic	Rab9 promoter act	SMN2 splice up
O=C(CCOc1ccccc1)Nc1ccnn1C1CCN(Cc2ccc(F)cc2)CC1	2.5%	-20.2%	-2.3%	-7.7%	5.8%	.
CCCCN(C)CCCNC(=O)c1cn(CC)c2ccc(S(=O)(=O)N3CCOCC3)cc2c1=O	0.5%	?	0.3%	3.8%	-2.5%	.
COc1cccc(Nc2nc(-c3sc(NC(=O)c4ccco4)nc3C)cs2)c1	23.9µM*	?	-6.2%	-8.4%	-5.8%	1.0%
O=c1c2c3c(sc2nc2n1CCCC2)CCCCC3	23.9µM*	?	15.9%	?	10.9%	3.3%
Cc1cc(C)c(C(=O)COC(=O)c2cccnc2Cl)c(C)c1	16.9µM*	?	-2.2%	-0.8%	-0.3%	-0.3%
CCc1ccc2nc(Nc3ccc(OC)cc3OC)c(C#N)cc2c1	-12.8%	0.7%	-6.3%	0.6%	-0.6%	.
Cc1onc(-c2ccccc2)c1C(=O)NC(=S)NNC(=O)c1cc(-c2ccc(F)cc2)n[nH]1	15.1µM*	?	0.5%	-8.5%	-1.7%	.
Cc1ccc(-c2cc(C(=O)O)c3ccccc3n2)c(C)c1	7.57µM*	?	16.6%	6.6%	-0.2%	.
CCCCOC(=O)CSc1nnc(-c2ccc(Cl)cc2Cl)o1	?	16.9%	6.0%	0.4%	-2.8%	-21.2%
COc1cccc(/C=N/N2CCOCC2)c1O	6.75µM*	?	29.9%	?	?	.
O=c1c2c3c(sc2nc2n1CCCCC2)CCCCC3	13.5µM*	?	3.55µM*	?	3.55µM*	11.2µM*
COc1cc(OC)cc(C(=O)Nc2ccc(-c3nc4ccccc4o3)cc2)c1	-10.4%	?	-2.8%	-4.5%	-1.9%	-13.3%
O=C(CSc1nc2ccccc2o1)c1ccc2c(c1)OCCO2	8.49µM*	?	28.0%	?	?	-1.1%
CCCc1nn2c(=O)cc(CSCC(=O)Nc3ccc(OC)cc3)nc2s1	1.0%	?	-5.7%	2.0%	5.4%	.
CN(C(=O)COC(=O)/C=C/c1cccc([N+](=O)[O-])c1)C1CCS(=O)(=O)C1 (centres undefined)	-1.1%	13µM*	-4.9%	-15.0%	-5.2%	.
O=C(N/N=C/c1ccoc1)c1ccc(Br)cc1	15.1µM*	27.1%	6.4%	17.9%	14.8%	.
O=C(NCc1ccc(F)cc1)C(c1ccccc1)c1ccccc1	7.7%	-19.1%	-6.1%	-1.9%	2.9%	.
Cc1csc(=O)n1CC(=O)OCC(=O)Nc1ccccc1C(C)C	3.9%	18.4%	-2.5%	-1.0%	-0.4%	.
Cc1ccccc1NCC(=O)N/N=C\c1ccc2c(c1)OCO2	?	20.1%	-4.7%	3.7%	9.4%	-4.9%
CCCC1CCC(c2ccc(OCC)cc2)=CC1=O (centres undefined)	6.75µM*	?	2µM*	?	3.55µM*	.
O=C(CNC(=O)c1cncc(Br)c1)Nc1ccc(F)c(F)c1F	2.4%	-4.2%	-2.0%	1.7%	0.0%	.
Cn1cnnc1SCC(=O)Nc1ccc(C#N)cc1	-4.8%	.	.	.	.	1.0%
O=C(Nc1ccccc1N1CCOCC1)c1ccccc1NS(=O)(=O)c1ccc(F)c(F)c1	1.5%	20.6µM*	-4.1%	-18.0%	-3.5%	-39.3%
Cc1ccc(C(=O)N2CCN(c3ccc([N+](=O)[O-])cc3)CC2)o1	-0.1%	-8.0%	-1.4%	-8.0%	-4.9%	.
COc1ccsc1C(=O)N1CCN(Cc2ccc3c(c2)OCO3)CC1	0.1%	?	1.0%	0.8%	-5.4%	-12.9%
SMILES	FLuc modulator	ELG1 repair inh	NPC1 prom act	ELG1 genotoxic	Rab9 promoter act	SMN2 splice up
CCN(CC)C(=O)Cn1cc(C(=O)C(=O)NCc2ccco2)c2ccccc21	-2.3%	8.6%	-4.9%	-4.9%	1.2%	-0.2%
C=CCc1c(C)nc2ccc(C(=O)OCC)cc2c1Cl	21.3µM*	?	0.0%	2.2%	12.1%	.
COc1cccc(CNS(=O)(=O)c2cc3c4c(c2)CCN4C(=O)CC3)c1	8.1%	12.6%	3.5%	-4.0%	0.0%	.
Cc1ccc(C(=O)OCC(=O)NCCC2=CCCCC2)s1	-9.9%	?	0.9%	-1.3%	-4.7%	13.2%
COC(=O)c1nc2ccc(N3CCOCC3)cc2c(C)c1C(=O)OC	2.39µM*	?	?	-2.5%	2.82µM*	10µM*
Cc1cccc(C)c1OCc1cc(=O)n2ccsc2n1	-4.9%	.	.	.	.	-9.6%
Cc1cc(O)c(C=Nc2ccc(N3CCOCC3)cc2)c(C)c1Cl	4.78µM*	-4.8%	0.4%	-1.1%	5.0%	.
CCN(CC)S(=O)(=O)c1cccc(C(=O)Nc2cc(C)nn2-c2ccccc2)c1	-0.4%	23.1µM*	-0.6%	-5.1%	0.0%	-22.8%
Cc1ccc(CCNC(=O)CCCc2nnc3n(C)c(=O)c4sccc4n23)cc1	-5.6%	.	.	.	.	-4.2%
O=C(Nc1nc2ccc(Cl)cc2s1)c1cccc(N2C(=O)CCC2=O)c1	1.35µM*	?	15.1%	?	?	.
Cc1ccc(NC(=O)Nc2nnc(SCC(=O)N3CCC(C)CC3)s2)cc1	19µM*	.	.	.	.	.
Cc1ccc(OCCSc2ncccn2)c(C)c1	2.13µM*	?	0.631µM*	?	0.501µM*	3.16µM*
CCCn1c(SCC(O)c2cccc(OC)c2)nc2ccccc21 (centres undefined)	-15.9%	.	.	.	.	-1.6%
Cc1onc(-c2ccccc2)c1C(=O)NC(=S)NNC(=O)c1cccnc1	0.5%	-11.0%	-3.3%	-1.7%	-3.1%	38.6%
CSc1ccc(/C=C/C(=O)OCC(=O)NCC2CCCO2)cc1 (centres undefined)	-17.9%	14.3%	-1.3%	0.2%	-0.2%	.
O=C(c1cnn2c(C(F)(F)F)cc(-c3ccco3)nc12)N1CCc2ccccc2C1	-0.7%	23.1µM*	-0.9%	-11.7%	-4.2%	12.6%
O=C(O)CCC(=O)NCc1cn(-c2ccccc2)nc1-c1cccc(Br)c1	?	5.9%	-1.1%	2.5%	-3.4%	-19.7%
O=C(N/N=C/c1ccccc1)c1ccc(NC(=O)c2ccc(F)cc2)cc1	0.8%	0.5%	10.3%	0.3%	?	.
COc1cc(C(=O)Nc2ccc3[nH]c(=O)sc3c2)cc(OC)c1OC	-0.8%	.	.	.	.	?

Source: PubChem BioAssay
